The source of these data is PubChem BioAssay (Tox21).

The structures appear in SMILES notation. Values without a mark were called inactive. Inconclusive results are not listed. Activity calls are given as the source filed them. Unless noted, calls follow the shape of the dose curve; as a rule, active = well fitted curve in the direction sought with a large enough effect in the repeat runs; inconclusive = weak or mixed curves; inactive = no such curve, though single readings can be large; an effect the other way counts as inactive or inconclusive.

The nature of assay [1]: qHTS assay to test for compound auto fluorescence at 535 nm (green) in HEK293 cells (AID 720680). Also: % is scaled to controls: 0 for no effect and ±100 for the full control effect.
Assay [2] can be described thus: qHTS assay to test for compound auto fluorescence at 460 nm (blue) in HEK293 cell free culture (AID 720681). Also: % is scaled to controls: 0 for no effect and ±100 for the full control effect. The essentials: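 Compounds were added to cell-free DMEM with 10% FBS and fluorescence read directly. The blue channel used 405 nm excitation and 460 nm emission, with triamterene as the reference fluorophore.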
The nature of assay [3]: qHTS assay to test for compound auto fluorescence at 535 nm (green) in HEK293 cell free culture (AID 720682). Also: % is scaled to controls: 0 for no effect and ±100 for the full control effect. The essentials: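 Using fluorescein as calibrant, autofluorescence was quantified at 485/535 nm in cell-free DMEM containing 10% FBS after pintool addition of compound or vehicle.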
Assay [4] is described as follows: qHTS assay to test for compound auto fluorescence at 590 nm (red) in HEK293 cell free culture (AID 720683). Also: % is scaled to controls: 0 for no effect and ±100 for the full control effect. The method in brief: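 Cell-free wells of DMEM with 10% FBS received compound, and intrinsic fluorescence was read at excitation/emission 540/590 nm. Values expressed as equivalence to Rose Bengal sodium.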
Assay [5] can be described thus: qHTS assay to test for compound auto fluorescence at 590 nm (red) in HepG2 cell free culture (AID 720684). Also: % is scaled to controls: 0 for no effect and ±100 for the full control effect. The method in brief: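 Compound was pinned into wells holding MEM with 10% FBS and no cells, and red fluorescence was read at Ex/Em 540/590 nm. Signal is expressed as auto fluorescence equivalency relative to Rose Bengal sodium.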
Assay [6] is described as follows: qHTS assay to test for compound auto fluorescence at 460 nm (blue) in HepG2 cell free culture (AID 720685). Also: % is scaled to controls: 0 for no effect and ±100 for the full control effect. The essentials: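 Compound (23 nL) or DMSO pinned into cell-free MEM with 10% FBS; blue fluorescence read at 405/460 nm excitation/emission, expressed as auto-fluorescence equivalency to triamterene.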
Assay [7] in a line: qHTS assay to test for compound auto fluorescence at 535 nm (green) in HepG2 cell free culture (AID 720686). Also: % is scaled to controls: 0 for no effect and ±100 for the full control effect.
Assay [8] can be described thus: qHTS assay to test for compound auto fluorescence at 460 nm (blue) in HepG2 cells (AID 720687). Also: % is scaled to controls: 0 for no effect and ±100 for the full control effect. The method in brief: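 HepG2 cells in MEM with 10% FBS, attached overnight at 37 C, were exposed to compound or DMSO for 1 hr at 37 C, 5% CO2. Blue fluorescence was read at 405/460 nm, with triamterene as reference fluorophore.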
In assay [9] the target is Glucocorticoid receptor (Homo sapiens) (UniProt P04150). The assay is described as follows: qHTS assay to identify small molecule agonists of the glucocorticoid receptor (GR) signaling pathway (AID 720691; active = well fitted activation curve with a large enough effect in the signal ratio in the repeat runs, not every such curve was filed as active; the % refers to the signal ratio; also: potency is read from the fitted curve at half-maximal effect). The method in brief: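 Reporter read-out: fluorescence intensity following 2 h room-temperature LiveBLAzer B/G FRET substrate loading. Prior step: GR-bla HeLa cells held 4 h, then treated 18 h at 37 C.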

The nature of assay [10]: qHTS assay to identify small molecule antagonists of the glucocorticoid receptor (GR) signaling pathway - cell viability counter screen (AID 720693). Also: % is scaled to controls: 0 for no effect and ±100 for the full control effect; nearly all actives have a fitted effect of over 55% in size.
Assay [11] can be described thus: qHTS assay for identifying genotoxic compounds that show differential cytotoxicity against isogenic chicken DT40 cell lines with known DNA damage response pathways - wild type cell line (AID 743012). Also: nearly all actives have a fitted effect of over 60% in size. Also: potency is read from the fitted curve at half-maximal effect. The method in brief: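 Using parental DT40 (300 cells/well), compounds delivered in DMSO incubate 40 h at 37 C/5% CO2. CellTiter-Glo reagent then stands 30 min at room temperature, and luminescence gives cell viability.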

Assay [12] is described as follows: qHTS assay for identifying genotoxic compounds that show differential cytotoxicity against isogenic chicken DT40 cell lines with known DNA damage response pathways - Rev3 mutant cell line (AID 743014). Also: nearly all actives have a fitted effect of over 55% in size. Also: potency is read from the fitted curve at half-maximal effect.
Assay [13] can be described thus: qHTS assay for identifying genotoxic compounds that show differential cytotoxicity against isogenic chicken DT40 cell lines with known DNA damage response pathways - Rad54/Ku70 mutant cell line (AID 743015). Also: nearly all actives have a fitted effect of over 60% in size. Also: potency is read from the fitted curve at half-maximal effect.
The nature of assay [14]: qHTS assay to identify small molecule antagonists of the androgen receptor (AR) signaling pathway using the MDA cell line - cell viability counter screen (AID 743041; also: nearly all actives have a fitted effect of over 45% in size; also: potency is read from the fitted curve at half-maximal effect). The method in brief:
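MDA-kb2 AR-luc cells (MMTV-luciferase, AR/GR responsive) treated with compounds plus R1881 agonist for 16 h at 37C. CellTiter-Fluor added at 15.5 h; fluorescence read after 30 min in the same wells.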

Assay [15] can be described thus: qHTS assay to identify small molecule antagonists of the thyroid receptor (TR) signaling pathway - cell viability counter screen (AID 743064). Also: nearly all actives have a fitted effect of over 50% in size. Also: potency is read from the fitted curve at half-maximal effect. The method in brief:
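Counter screen for cytotoxicity: compound plus T3 (1 nM final) on GH3.TRE-Luc cells, 23.5 h at 37 °C, then fluorescence viability readout with CellTiter-Fluor.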

Assay [16] addresses Glucocorticoid receptor (Homo sapiens) (UniProt P04150). The assay is described as follows: qHTS assay to identify small molecule antagonists of the glucocorticoid receptor (GR) signaling pathway (AID 720692; active = well fitted inhibition curve with a large enough effect in the signal ratio in the repeat runs, not every such curve was filed as active; the % refers to the signal ratio; also: potency is read from the fitted curve at half-maximal effect). The method in brief: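 Dexamethasone (5 nM final) stimulated a stably integrated GRE-beta-lactamase reporter in HeLa cells during 18 h co-incubation with compounds; signal was quantified as fluorescence intensity of B/G FRET substrate after 2 h.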

Assay [17] can be described thus: qHTS assay to identify small molecule antagonists of the androgen receptor (AR) signaling pathway - cell viability counter screen (AID 743033; also: nearly all actives have a fitted effect of over 45% in size; also: potency is read from the fitted curve at half-maximal effect).
Assay [18] concerns the target Androgen receptor (Homo sapiens) (UniProt P10275). The assay is described as follows: qHTS assay to identify small molecule agonists of the androgen receptor (AR) signaling pathway using the MDA cell line (AID 743040; also: nearly all actives have a fitted effect of over 20% in size; also: potency is read from the fitted curve at half-maximal effect). The essentials: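 MDA-kb2 breast carcinoma cells carrying MMTV-luciferase (responsive to AR and GR), plated 5 h then treated 16 h with compounds at 37C, 0% CO2. Read-out was ONE-Glo luminescence after 30 min at room temperature.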

For assay [19] the target is unchanged. The assay is described as follows: qHTS assay to identify small molecule antagonists of the androgen receptor (AR) signaling pathway using the MDA cell line (AID 743042; also: % is scaled to controls: 0 for no effect and ±100 for the full control effect; nearly all actives have a fitted effect of over 55% in size). The method in brief:
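MDA-kb2 breast carcinoma cells carrying MMTV-luciferase (AR/GR responsive) were co-treated with compounds and the agonist R1881 for 16 h at 37C. Inhibition read as ONE-Glo luminescence; CellTiter-Fluor fluorescence measured in parallel for cytotoxicity.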

Assay [20] has the same target. The assay is described as follows: qHTS assay to identify small molecule agonists of the androgen receptor (AR) signaling pathway (AID 743036; active = well fitted activation curve with a large enough effect in the signal ratio in the repeat runs, with a control signal flat, not every such curve was filed as active; the % refers to the signal ratio; also: potency is read from the fitted curve at half-maximal effect). The method in brief: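 In this Tox21 qHTS, 2,000 HEK293 AR-bla cells per well were incubated with compounds for 16 h at 37C and 5% CO2. Fluorescence intensity was recorded 2 h after adding LiveBLAzer B/G FRET substrate at room temperature.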

Chain of Glucocorticoid receptor (Homo sapiens) (P04150 whole entry, looked up): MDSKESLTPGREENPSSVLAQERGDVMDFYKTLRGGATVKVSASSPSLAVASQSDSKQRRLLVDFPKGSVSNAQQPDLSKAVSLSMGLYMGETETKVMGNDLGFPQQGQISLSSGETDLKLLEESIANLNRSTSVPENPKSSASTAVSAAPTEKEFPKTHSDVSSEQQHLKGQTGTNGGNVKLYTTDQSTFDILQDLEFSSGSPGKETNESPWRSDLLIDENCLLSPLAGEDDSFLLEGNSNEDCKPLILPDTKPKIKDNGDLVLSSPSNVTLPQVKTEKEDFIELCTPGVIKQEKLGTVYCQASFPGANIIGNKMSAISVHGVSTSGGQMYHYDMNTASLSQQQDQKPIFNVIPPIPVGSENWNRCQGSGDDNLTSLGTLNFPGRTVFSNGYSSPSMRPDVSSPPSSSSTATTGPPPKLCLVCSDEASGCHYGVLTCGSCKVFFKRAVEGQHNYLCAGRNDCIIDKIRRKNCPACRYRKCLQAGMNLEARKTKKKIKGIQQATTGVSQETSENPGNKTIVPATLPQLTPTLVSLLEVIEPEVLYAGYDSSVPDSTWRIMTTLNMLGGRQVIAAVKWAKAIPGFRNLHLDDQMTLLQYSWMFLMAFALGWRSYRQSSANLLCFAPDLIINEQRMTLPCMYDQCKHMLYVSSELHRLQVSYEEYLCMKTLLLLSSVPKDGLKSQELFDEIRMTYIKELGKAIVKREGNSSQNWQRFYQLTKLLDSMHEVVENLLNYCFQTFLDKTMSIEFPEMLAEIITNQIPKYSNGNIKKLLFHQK
Chain of Androgen receptor (Homo sapiens) (P10275 whole entry, looked up): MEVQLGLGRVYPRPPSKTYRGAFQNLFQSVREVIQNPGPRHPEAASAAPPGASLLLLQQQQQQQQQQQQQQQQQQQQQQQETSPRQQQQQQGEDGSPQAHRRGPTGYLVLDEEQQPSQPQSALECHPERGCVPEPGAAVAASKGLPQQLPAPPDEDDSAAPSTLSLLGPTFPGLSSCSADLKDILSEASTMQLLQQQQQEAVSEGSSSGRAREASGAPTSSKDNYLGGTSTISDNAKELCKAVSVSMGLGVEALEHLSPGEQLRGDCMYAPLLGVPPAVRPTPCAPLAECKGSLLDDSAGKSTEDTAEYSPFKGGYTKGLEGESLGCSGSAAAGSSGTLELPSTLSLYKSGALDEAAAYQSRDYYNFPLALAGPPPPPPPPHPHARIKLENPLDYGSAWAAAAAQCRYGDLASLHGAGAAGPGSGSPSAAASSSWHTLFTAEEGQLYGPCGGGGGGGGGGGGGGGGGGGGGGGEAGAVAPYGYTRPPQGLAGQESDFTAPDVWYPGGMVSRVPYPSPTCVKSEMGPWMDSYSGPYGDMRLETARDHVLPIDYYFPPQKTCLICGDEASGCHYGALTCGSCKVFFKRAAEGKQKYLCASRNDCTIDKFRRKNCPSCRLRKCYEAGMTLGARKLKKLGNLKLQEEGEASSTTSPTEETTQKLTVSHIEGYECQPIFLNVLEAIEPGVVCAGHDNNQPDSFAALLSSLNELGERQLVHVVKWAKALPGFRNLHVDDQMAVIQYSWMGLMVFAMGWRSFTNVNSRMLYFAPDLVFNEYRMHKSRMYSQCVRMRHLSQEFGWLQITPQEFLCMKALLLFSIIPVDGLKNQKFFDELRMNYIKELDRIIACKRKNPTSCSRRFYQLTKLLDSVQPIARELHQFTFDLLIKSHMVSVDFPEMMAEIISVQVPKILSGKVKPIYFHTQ

For `O=C(N[C@@H](c1ccccc1)[C@@H]1CCCCN1)c1cccc(C(F)(F)F)c1Cl`, the outcome in [1], in assay [3], in assay [4], in [5] and in [7] was inactive. Also, the Potency result in [2], in assay [6], in assay [8], in [9] and in [10] was “inactive” in each case. The Potency was 12.2 µM (active) in assay [11]; 13.7 µM (active) in [12]; 15.4 µM (active) in [13]; 24.3 µM (active) in [14]; 24.3 µM (active) in assay [15].

Regarding `C[Si](NC1CCCCC1)(NC1CCCCC1)NC1CCCCC1`, the outcome in assay [1], in assay [3], in assay [4], in assay [5] and in assay [7] was inactive. The Potency result in assay [2], in assay [6], in assay [8], in [9], in assay [16] and in assay [10] was “inactive” throughout. Moreover, the Potency entry in assay [14] and in assay [15] was “inactive” in each case. For the same compound, the Potency in assay [12] was 61.1 µM (active).

`CCCCOC(=O)CCS`: the compound was classed as inactive in assay [1], in [3], in [4], in [5] and in [7]. Moreover, the Potency result in assay [2], in [6], in [8], in assay [9], in assay [10] and in [11] was “inactive” in each case. Further, the Potency entry in [12], in assay [13], in assay [17] and in [15] was “inactive” in each case.

Consider `CC(=O)OCC(=O)[C@@]12OC(C)(C)O[C@@H]1C[C@H]1[C@@H]3C[C@H](F)C4=CC(=O)C=C[C@]4(C)[C@@]3(F)[C@@H](O)C[C@@]12C`, for which, in assay [1], the fluorescence, % of fluorescein was -0.0611% [at 18.6 µM]. Further, the fluorescence, % of fluorescent control in assay [2] is -0.0905% [at 18.6 µM]; in assay [4], 0.389% [at 18.6 µM]; in [6], -0.0666% [at 18.6 µM]; in assay [8] it was 0.231% [at 18.6 µM]. In [3], the activity change is -0.0593% [at 18.6 µM]. Besides, in assay [5], the fluorescence, % of Rose Bengal was -0.181% [at 18.6 µM]. Further, the fluorescence, % of fluorescein control in assay [7] was -0.0467% [at 18.6 µM]. Also, the Potency in assay [9] is 0.0064 µM (active). For the same compound, the Potency entry in [10], in assay [11], in assay [12], in [13] and in [14] was “inactive” in each case.

For the compound `O=C(NCCCN1CCOCC1)c1ccc(Cl)cc1`, the compound was classed as inactive in assay [1], in assay [3], in assay [4], in assay [5] and in assay [7]. The Potency entry in assay [2], in [6], in assay [8], in assay [9], in [16] and in assay [10] was “inactive” each time. For the same compound, the Potency result in [11], in [13], in [17], in assay [14] and in assay [15] was “inactive” each time.

As to `Oc1cc(O)c(Cl)cc1Cl`, the result in assay [1], in assay [3], in assay [4], in assay [5] and in assay [7] was inactive. The Potency result in assay [2], in assay [6], in assay [8], in assay [9], in assay [16] and in assay [10] was “inactive” throughout. Moreover, the Potency entry in [11], in assay [13], in assay [17] and in assay [14] was “inactive” each time.

`COc1cc2c(N3CCN(C(=O)Nc4ccc(OC(C)C)cc4)CC3)ncnc2cc1OCCCN1CCCCC1`: the outcome in [1], in assay [3], in assay [4], in assay [5] and in assay [7] was inactive. For the same compound, the Potency result in assay [2], in assay [6], in assay [8], in assay [9], in assay [10] and in [18] was “inactive” each time. The Potency result in assay [19] is “inactive”. The Potency in assay [11] was 6.68 µM (active); in assay [13], 5.96 µM (active); in assay [17], 6.01 µM (active); in assay [14], 33.5 µM (active); in assay [15], 11.9 µM (active).

Consider `Cc1ccc(/C=N/n2c(-c3ccccc3)csc2=S)cc1`, for which the compound was called inactive in assay [1], in assay [3], in assay [4], in assay [5] and in [7]. For the same compound, the Potency result in assay [2], in assay [6], in [8], in assay [9], in assay [10] and in assay [17] was “inactive” each time. Also, the Potency entry in assay [14] and in [15] was “inactive” throughout. The Potency in assay [11] is 26.6 µM (active); in assay [13], 29.8 µM (active).

For `NC(=O)N(O)[C@@H]1C=C[C@H](Oc2cccc(Oc3ccc(F)cc3)c2)C1`, the compound was called inactive in [1], in [3], in assay [4], in assay [5] and in assay [7]. For the same compound, the Potency entry in assay [2], in assay [6], in assay [8], in assay [9], in assay [10] and in assay [14] was “inactive” throughout. Also, the Potency result in [15] is “inactive”. In addition, the Potency in [11] was 54.5 µM (active); in [12], 61.1 µM (active); in assay [13], 54.5 µM (active).

With `Brc1cc(-c2ccc(Br)c(Br)c2Br)cc(Br)c1Br`, the result in [1], in assay [3], in [4], in assay [5] and in assay [7] was inactive. Further, the Potency entry in assay [2], in [6], in assay [8], in assay [9], in assay [10] and in assay [11] was “inactive” each time. For the same compound, the Potency entry in [12], in assay [13], in assay [17], in assay [14] and in assay [15] was “inactive” throughout.

For the compound `CC(=O)OCC(=O)[C@H]1CC[C@H]2[C@@H]3CCC4=CC(=O)CC[C@]4(C)[C@H]3CC[C@]12C`, the call in assay [1], in assay [3], in assay [4], in [5] and in assay [7] was inactive. Further, the Potency result in [2], in assay [6], in assay [8], in [9], in [10] and in assay [17] was “inactive” throughout. Moreover, the Potency result in assay [14], in assay [19] and in assay [15] was “inactive” each time. In addition, the Potency is 0.848 µM (active) in [16], 0.0301 µM (active) in assay [20] and 9.44 µM (active) in [18].

On to `c1cc[c]([Bi]([c]2ccccc2)[c]2ccccc2)cc1`, for which the compound was called inactive in [1], in [3], in [4], in assay [5] and in assay [7]. The Potency entry in assay [2], in assay [6], in assay [8], in assay [9], in assay [10] and in assay [17] was “inactive” throughout. For the same compound, the Potency in [16] is 19.5 µM (active); in assay [11], 61.1 µM (active); in [13] it was 61.1 µM (active).

As for `O=c1[nH]c2ccc(S(=O)CCN3CCC(Cc4ccc(F)cc4)CC3)cc2o1` (centres undefined), the outcome in assay [1], in [3], in assay [4], in assay [5] and in assay [7] was inactive. Further, the Potency result in [2], in assay [6], in assay [8], in [9], in assay [16] and in assay [10] was “inactive” in each case. Moreover, the Potency entry in assay [17], in assay [14] and in assay [15] was “inactive” in each case. Moreover, the Potency in assay [11] was 13.7 µM (active); in assay [13] it was 6.86 µM (active).
